This is an account of results in article PMC7862700, “An all-to-all approach to the identification of sequence-specific readers for epigenetic DNA modifications on cytosine”.

Common to all, as to test: DAPPL (digital affinity profiling via proximity ligation, sequencing); 10 mM Tris-HCl pH 7.5, 50 mM NaCl, 1 mM DTT, 4% glycerol, room temperature, 30 min; GST-TFs on glutathione beads, 16-mer random dsDNA library, 0.1% formaldehyde crosslink after washing; high values mean tight binding
One experiment concerns the target T1, FLI1 (Homo sapiens, UniProt Q01543 1-452).
T1 sequence: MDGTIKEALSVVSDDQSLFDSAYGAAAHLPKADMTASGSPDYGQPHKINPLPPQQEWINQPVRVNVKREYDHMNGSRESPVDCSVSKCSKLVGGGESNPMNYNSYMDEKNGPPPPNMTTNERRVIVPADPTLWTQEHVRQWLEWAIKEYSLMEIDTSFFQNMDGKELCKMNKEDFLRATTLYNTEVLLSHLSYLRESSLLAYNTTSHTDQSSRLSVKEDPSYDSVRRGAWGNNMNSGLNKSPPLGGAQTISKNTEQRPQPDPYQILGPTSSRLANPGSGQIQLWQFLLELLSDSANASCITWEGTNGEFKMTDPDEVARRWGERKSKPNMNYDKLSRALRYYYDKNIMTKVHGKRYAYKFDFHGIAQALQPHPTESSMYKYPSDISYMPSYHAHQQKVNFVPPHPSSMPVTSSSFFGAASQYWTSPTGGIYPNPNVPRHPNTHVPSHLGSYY
Conditions: protein: recombinant; tags: N-terminal GST; dsDNA, one strand shown. An outline of the steps: (§1)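 Binding signal is defined as a hexamer's read frequency for one factor over its frequency for the tag-only sample. To obtain reads, GST-fused human transcription factors were expressed in yeast, captured on glutathione beads, barcoded with DNA and pooled with that sample. Pools met 200 nmole of a 16-mer random double-stranded DNA library in Tris/NaCl/DTT/glycerol buffer for 30 min at room temperature before washing, 0.1% formaldehyde crosslinking, proximity ligation (BsaI/T4 ligase, 1 h, 37 °C), PCR and Illumina NextSeq500 sequencing.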

The next experiment concerns the target T2, ELK1 (Homo sapiens, UniProt P19419 1-428).
T2 sequence: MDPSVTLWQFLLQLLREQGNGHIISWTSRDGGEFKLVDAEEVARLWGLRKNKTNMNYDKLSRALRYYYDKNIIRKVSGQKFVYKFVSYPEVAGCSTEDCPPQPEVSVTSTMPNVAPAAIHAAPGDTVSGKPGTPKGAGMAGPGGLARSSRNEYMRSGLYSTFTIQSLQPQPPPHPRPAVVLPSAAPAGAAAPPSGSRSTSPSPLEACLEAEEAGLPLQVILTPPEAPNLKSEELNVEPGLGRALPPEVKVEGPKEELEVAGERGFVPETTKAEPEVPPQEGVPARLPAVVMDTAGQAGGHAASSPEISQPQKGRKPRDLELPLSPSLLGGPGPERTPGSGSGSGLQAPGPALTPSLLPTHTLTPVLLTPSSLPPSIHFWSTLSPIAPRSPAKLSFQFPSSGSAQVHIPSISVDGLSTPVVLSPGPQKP
Conditions: protein: recombinant; tags: N-terminal GST; dsDNA, one strand shown. An outline of the steps:
as §1

For a further experiment, the target named is T3, GABPA (Homo sapiens, UniProt Q06546 1-454).
T3 sequence: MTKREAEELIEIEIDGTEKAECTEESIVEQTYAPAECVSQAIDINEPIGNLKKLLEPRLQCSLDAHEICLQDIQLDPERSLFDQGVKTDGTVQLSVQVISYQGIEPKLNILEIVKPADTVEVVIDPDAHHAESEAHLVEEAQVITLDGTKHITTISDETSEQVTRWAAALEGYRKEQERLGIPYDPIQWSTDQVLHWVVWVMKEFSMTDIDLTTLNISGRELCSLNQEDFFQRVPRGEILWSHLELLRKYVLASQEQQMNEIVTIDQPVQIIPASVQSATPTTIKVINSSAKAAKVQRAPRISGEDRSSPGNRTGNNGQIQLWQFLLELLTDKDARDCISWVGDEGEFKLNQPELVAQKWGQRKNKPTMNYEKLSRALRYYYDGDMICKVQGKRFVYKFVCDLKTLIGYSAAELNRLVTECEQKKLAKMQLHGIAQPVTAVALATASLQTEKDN
Conditions: protein: recombinant; tags: N-terminal GST; dsDNA, one strand shown. An outline of the steps: as §1

The target in a further experiment is T4, ERG (Homo sapiens, UniProt P11308 1-479).
T4 sequence: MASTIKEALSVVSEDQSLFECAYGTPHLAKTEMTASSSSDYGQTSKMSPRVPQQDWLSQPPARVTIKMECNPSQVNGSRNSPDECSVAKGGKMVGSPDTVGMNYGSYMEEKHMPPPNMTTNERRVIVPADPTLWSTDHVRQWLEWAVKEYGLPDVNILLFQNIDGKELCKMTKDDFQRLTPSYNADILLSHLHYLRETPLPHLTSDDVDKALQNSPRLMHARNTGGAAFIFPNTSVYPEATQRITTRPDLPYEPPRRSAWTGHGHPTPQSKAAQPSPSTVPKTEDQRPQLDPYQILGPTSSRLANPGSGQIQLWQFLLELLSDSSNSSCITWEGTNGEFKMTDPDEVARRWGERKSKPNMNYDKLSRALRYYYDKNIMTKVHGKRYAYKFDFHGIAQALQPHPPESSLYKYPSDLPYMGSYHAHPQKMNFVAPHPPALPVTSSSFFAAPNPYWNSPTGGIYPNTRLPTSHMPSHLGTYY
Conditions: protein: recombinant; tags: N-terminal GST; dsDNA, one strand shown. In outline: as §1

A further experiment concerns the target ELF1 (Homo sapiens, UniProt P32519 1-619). The conditions noted are these: protein: recombinant; tags: N-terminal GST; dsDNA, one strand shown. In outline: as §1
The next experiment addresses T5, EHF (Homo sapiens, UniProt Q9NZC4 1-300).
T5 sequence: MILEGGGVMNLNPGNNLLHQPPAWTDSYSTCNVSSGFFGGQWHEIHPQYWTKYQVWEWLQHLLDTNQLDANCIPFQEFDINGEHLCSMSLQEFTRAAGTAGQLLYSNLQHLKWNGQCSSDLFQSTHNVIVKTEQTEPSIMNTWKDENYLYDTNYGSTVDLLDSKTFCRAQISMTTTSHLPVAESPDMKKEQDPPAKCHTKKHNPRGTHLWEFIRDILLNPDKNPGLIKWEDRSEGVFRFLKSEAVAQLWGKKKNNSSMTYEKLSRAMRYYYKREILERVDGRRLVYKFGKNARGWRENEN
The conditions noted are these: protein: recombinant; tags: N-terminal GST; dsDNA, one strand shown. In outline: as §1

The next experiment deals with SPI1 (Homo sapiens, UniProt P17947 1-270). Conditions: protein: recombinant; tags: N-terminal GST; dsDNA, one strand shown. An outline of the steps:
as §1

The target of the next experiment is SPIB (Homo sapiens, UniProt Q01892 1-262). The conditions noted are these: protein: recombinant; tags: N-terminal GST; dsDNA, one strand shown. An outline of the steps: as §1
The next experiment concerns the target T6, ELK3 (Homo sapiens, UniProt P41970 1-407).
T6 sequence: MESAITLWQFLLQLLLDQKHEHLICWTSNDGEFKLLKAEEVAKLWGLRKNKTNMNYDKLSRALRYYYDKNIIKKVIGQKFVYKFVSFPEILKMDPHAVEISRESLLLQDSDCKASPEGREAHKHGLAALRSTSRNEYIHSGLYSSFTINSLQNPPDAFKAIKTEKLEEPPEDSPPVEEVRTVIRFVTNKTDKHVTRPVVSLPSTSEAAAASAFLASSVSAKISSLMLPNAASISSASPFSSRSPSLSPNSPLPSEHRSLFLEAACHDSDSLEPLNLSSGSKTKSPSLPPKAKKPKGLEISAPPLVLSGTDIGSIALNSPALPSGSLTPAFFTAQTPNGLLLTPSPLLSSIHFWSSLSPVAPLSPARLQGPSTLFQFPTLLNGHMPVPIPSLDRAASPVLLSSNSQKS
The conditions noted are these: protein: recombinant; tags: N-terminal GST; dsDNA, one strand shown. An outline of the steps:
as §1

The next experiment deals with T7, FEV (Homo sapiens, UniProt Q99581 1-238).
T7 sequence: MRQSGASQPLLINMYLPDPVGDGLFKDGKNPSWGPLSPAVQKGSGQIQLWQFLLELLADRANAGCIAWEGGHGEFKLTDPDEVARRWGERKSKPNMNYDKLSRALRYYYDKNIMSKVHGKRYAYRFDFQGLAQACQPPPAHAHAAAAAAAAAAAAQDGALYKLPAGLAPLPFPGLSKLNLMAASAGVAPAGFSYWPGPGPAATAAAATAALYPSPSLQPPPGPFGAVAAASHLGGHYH
The conditions noted are these: protein: recombinant; tags: N-terminal GST; dsDNA, one strand shown. In outline:
as §1

Another experiment deals with ETV5 (Homo sapiens, UniProt P41161 1-510). The conditions noted are these: protein: recombinant; tags: N-terminal GST; dsDNA, one strand shown. In outline:
as §1

The target in a further experiment is HSF1 (Homo sapiens, UniProt Q00613 1-529). The conditions noted are these: protein: recombinant; tags: N-terminal GST; chain copies: 3; dsDNA, one strand shown. An outline of the steps:
as §1

For the next experiment, the target named is ELF4 (Homo sapiens, UniProt Q99607 1-663). The conditions noted are these: protein: recombinant; tags: N-terminal GST; dsDNA, one strand shown. In outline: as §1
The target in a further experiment is T8, ELK4 (Homo sapiens, UniProt P28324-2 1-405).
T8 sequence: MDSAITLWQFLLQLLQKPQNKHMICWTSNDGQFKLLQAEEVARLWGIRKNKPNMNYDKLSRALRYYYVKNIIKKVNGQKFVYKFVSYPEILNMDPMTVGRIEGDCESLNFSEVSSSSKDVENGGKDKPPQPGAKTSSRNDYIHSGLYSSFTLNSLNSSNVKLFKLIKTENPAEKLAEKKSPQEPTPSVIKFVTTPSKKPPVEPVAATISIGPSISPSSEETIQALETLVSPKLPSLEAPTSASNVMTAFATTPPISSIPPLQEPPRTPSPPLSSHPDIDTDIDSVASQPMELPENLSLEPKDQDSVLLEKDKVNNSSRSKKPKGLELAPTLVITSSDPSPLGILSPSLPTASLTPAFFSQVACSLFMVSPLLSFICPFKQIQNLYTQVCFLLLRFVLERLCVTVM
The conditions noted are these: protein: recombinant; tags: N-terminal GST; dsDNA, one strand shown. In outline:
as §1

The target of a further experiment is T9, ETV2 (Homo sapiens, UniProt O00321 1-342).
T9 sequence: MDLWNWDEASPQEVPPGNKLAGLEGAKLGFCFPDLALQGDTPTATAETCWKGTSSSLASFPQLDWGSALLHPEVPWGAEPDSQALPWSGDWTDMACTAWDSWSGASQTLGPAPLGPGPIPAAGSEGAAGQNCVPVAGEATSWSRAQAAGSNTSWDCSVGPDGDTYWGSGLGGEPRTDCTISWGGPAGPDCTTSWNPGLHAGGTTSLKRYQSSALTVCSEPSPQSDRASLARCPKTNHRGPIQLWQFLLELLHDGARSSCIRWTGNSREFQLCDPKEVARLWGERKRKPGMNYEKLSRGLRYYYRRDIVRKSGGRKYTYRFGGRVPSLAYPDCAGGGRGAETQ
The conditions noted are these: protein: recombinant; tags: N-terminal GST; dsDNA, one strand shown. An outline of the steps:
as §1

A further experiment has as its target T10, ELF3 (Homo sapiens, UniProt P78545 1-371).
T10 sequence: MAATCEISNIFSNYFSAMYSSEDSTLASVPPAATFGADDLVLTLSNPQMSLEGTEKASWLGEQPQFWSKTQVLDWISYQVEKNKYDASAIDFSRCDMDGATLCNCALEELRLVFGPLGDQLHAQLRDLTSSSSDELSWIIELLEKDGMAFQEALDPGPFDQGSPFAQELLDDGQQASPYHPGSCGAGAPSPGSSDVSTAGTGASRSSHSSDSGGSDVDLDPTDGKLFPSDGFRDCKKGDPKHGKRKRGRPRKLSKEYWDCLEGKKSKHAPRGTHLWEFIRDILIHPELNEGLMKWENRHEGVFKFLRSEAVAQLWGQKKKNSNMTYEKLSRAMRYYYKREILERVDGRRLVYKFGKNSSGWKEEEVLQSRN
The conditions noted are these: protein: recombinant; tags: N-terminal GST; dsDNA, one strand shown. An outline of the steps:
as §1

In the next experiment the target is CRX (Homo sapiens, UniProt O43186 1-299). Conditions: protein: recombinant; tags: N-terminal GST; dsDNA, one strand shown. An outline of the steps: as §1
The target in a further experiment is ETV1 (Homo sapiens, UniProt P50549 1-477). Conditions: protein: recombinant; tags: N-terminal GST; dsDNA, one strand shown. In outline:
as §1

Chain of SPIB (Q01892 whole entry): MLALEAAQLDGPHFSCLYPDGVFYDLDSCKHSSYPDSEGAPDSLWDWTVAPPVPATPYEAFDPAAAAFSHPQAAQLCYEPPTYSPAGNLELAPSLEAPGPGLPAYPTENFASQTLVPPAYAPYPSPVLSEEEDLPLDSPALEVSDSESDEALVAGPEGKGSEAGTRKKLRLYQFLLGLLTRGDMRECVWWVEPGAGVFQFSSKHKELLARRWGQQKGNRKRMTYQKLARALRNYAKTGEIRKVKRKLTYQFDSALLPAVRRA
Chain of ELF4 (Q99607 whole entry): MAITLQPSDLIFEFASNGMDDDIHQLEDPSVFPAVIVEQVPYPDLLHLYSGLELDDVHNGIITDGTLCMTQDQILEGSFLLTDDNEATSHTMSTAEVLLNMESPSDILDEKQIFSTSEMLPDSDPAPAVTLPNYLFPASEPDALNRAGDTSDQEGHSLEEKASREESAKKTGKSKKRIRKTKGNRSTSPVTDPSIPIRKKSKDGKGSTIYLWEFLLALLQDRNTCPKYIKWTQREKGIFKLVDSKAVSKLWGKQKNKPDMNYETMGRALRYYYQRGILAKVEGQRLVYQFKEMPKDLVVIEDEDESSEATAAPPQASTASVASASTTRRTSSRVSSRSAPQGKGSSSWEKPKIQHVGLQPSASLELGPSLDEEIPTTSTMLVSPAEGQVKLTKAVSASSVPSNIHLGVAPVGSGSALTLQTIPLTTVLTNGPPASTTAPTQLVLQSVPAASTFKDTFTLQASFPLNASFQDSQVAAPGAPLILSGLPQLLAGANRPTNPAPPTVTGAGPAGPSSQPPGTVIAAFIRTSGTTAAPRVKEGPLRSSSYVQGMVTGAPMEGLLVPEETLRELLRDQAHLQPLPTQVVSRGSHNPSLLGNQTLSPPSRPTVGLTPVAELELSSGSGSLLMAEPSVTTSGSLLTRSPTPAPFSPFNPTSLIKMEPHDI
Chain of ETV5 (P41161 whole entry): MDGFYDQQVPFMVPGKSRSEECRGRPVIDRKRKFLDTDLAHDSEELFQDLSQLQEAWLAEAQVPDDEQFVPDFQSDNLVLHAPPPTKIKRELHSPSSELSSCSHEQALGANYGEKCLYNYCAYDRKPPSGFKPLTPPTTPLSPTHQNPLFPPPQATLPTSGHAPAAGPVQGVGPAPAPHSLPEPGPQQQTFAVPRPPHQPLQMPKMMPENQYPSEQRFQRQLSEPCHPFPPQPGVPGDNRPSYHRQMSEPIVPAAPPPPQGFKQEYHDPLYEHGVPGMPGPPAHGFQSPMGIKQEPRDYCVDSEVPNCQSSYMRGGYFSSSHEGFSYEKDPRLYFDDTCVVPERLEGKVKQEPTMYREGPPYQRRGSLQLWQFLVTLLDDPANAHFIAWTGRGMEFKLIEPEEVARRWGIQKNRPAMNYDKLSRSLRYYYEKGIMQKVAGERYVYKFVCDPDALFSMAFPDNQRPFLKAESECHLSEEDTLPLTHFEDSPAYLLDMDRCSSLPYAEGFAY
Chain of ETV1 (P50549 whole entry): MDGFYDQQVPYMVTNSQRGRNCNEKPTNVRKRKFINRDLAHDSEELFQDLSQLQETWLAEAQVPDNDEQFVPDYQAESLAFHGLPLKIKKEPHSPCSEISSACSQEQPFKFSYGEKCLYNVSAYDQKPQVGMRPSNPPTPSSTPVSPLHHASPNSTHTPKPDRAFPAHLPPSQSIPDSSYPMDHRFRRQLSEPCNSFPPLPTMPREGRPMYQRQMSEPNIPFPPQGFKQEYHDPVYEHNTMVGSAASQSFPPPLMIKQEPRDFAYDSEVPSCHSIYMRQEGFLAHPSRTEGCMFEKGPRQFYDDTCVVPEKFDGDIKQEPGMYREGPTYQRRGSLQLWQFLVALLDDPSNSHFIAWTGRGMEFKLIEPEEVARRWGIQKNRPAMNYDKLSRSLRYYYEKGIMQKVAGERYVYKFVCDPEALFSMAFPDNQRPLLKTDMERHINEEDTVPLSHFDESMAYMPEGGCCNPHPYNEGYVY
Chain of ELF1 (P32519 whole entry): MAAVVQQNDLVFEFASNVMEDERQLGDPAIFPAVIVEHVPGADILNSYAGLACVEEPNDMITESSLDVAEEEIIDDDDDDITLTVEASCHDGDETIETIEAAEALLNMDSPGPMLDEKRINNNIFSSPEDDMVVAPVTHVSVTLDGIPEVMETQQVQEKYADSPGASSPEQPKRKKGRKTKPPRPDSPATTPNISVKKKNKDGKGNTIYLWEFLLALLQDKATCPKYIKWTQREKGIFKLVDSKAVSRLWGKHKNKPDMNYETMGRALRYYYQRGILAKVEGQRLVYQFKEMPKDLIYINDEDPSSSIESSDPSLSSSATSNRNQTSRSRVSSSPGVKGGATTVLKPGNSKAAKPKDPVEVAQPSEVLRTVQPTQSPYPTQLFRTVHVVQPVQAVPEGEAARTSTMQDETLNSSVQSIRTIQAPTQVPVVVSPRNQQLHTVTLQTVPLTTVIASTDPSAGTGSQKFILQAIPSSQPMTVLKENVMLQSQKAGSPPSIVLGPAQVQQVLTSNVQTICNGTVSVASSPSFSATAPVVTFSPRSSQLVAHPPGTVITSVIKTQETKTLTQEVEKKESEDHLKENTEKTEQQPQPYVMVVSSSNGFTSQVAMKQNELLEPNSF
Chain of HSF1 (Q00613 whole entry): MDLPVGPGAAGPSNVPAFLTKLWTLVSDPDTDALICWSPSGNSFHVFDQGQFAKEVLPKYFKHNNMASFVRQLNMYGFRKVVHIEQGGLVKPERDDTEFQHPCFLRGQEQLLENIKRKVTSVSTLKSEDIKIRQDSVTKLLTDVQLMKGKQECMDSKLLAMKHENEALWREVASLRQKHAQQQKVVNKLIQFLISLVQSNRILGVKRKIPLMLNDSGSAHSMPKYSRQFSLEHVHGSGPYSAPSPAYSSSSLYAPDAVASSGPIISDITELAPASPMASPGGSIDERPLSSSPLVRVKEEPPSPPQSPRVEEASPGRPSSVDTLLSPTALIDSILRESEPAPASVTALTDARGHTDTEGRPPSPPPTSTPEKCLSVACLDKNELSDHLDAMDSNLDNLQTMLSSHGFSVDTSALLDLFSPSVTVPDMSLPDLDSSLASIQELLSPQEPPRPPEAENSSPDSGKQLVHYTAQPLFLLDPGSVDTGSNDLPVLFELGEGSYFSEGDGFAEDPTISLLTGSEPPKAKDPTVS
Chain of CRX (O43186 whole entry): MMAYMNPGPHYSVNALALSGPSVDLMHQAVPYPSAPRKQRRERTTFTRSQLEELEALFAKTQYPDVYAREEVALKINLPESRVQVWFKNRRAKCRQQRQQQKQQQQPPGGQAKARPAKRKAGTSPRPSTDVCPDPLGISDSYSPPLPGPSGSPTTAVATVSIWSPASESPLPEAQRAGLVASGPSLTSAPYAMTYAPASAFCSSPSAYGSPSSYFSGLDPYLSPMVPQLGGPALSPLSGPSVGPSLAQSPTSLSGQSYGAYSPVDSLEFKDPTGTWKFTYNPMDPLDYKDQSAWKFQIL

For ATAGCA, the binding signal with FLI1 is 1.17 fold enrichment (6-mer frequency, TF over GST control); with ELK1 it was 1.14 fold enrichment (6-mer frequency, TF over GST control); with GABPA, 1.19 fold enrichment (6-mer frequency, TF over GST control); with ERG, 1.19 fold enrichment (6-mer frequency, TF over GST control); with ELF1 it was 1.14 fold enrichment (6-mer frequency, TF over GST control); with EHF, 1.13 fold enrichment (6-mer frequency, TF over GST control). In addition, the binding signal is 1.11 fold enrichment (6-mer frequency, TF over GST control) in the experiment with SPI1; 1.18 fold enrichment (6-mer frequency, TF over GST control) with SPIB; 1.15 fold enrichment (6-mer frequency, TF over GST control) with ELK3; 1.13 fold enrichment (6-mer frequency, TF over GST control) in the experiment with FEV; 1.17 fold enrichment (6-mer frequency, TF over GST control) with ETV5; 1.02 fold enrichment (6-mer frequency, TF over GST control) in the experiment with HSF1. The binding signal with ELF4 was 1.16 fold enrichment (6-mer frequency, TF over GST control); in the experiment with ELK4, 1.15 fold enrichment (6-mer frequency, TF over GST control); in the experiment with ETV2 it was 1.13 fold enrichment (6-mer frequency, TF over GST control); in the experiment with ELF3 it was 1.25 fold enrichment (6-mer frequency, TF over GST control); in the experiment with CRX, 1.07 fold enrichment (6-mer frequency, TF over GST control); with ETV1, 1.1 fold enrichment (6-mer frequency, TF over GST control).
